Screens deposited in PubChem by several laboratories.
DAX1 inh: DAX1 (NR0B1) inhibitors, primary screen, cell-based, HEK293, Gal4-DAX1, luciferase luminescence; Nuclear receptor subfamily 0 group B member 1 (Homo sapiens), P51843; HEK293 Gal4-DAX1 luciferase reporter; AID 504766, 2011; inhibition, % at 6.75 µM; 340,000 tested, 0.99% active;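 active = inhibition above the mean over all tested compounds plus 3 SD, cut at about 4.2% in these data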;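 note: 0% = DAX1-transfected cells with DMSO and 100% = empty-vector control cells with DMSO; inhibition shows as a rise in luminescence from relieved DAX1 repression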
AHR activator: AHR activators, primary screen, cell-based, luminescence, luciferase reporter, human. Aryl hydrocarbon receptor (Homo sapiens), P35869. AHR-responsive luciferase reporter cells. activation, % at 5 µM. 320,000 tested, 2.5% active. AID 2796, 2010; in the data active = activation above about 47%;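 note: 0% = vehicle wells and 100% = reference agonist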
Target sequence (P35869 whole entry, looked up): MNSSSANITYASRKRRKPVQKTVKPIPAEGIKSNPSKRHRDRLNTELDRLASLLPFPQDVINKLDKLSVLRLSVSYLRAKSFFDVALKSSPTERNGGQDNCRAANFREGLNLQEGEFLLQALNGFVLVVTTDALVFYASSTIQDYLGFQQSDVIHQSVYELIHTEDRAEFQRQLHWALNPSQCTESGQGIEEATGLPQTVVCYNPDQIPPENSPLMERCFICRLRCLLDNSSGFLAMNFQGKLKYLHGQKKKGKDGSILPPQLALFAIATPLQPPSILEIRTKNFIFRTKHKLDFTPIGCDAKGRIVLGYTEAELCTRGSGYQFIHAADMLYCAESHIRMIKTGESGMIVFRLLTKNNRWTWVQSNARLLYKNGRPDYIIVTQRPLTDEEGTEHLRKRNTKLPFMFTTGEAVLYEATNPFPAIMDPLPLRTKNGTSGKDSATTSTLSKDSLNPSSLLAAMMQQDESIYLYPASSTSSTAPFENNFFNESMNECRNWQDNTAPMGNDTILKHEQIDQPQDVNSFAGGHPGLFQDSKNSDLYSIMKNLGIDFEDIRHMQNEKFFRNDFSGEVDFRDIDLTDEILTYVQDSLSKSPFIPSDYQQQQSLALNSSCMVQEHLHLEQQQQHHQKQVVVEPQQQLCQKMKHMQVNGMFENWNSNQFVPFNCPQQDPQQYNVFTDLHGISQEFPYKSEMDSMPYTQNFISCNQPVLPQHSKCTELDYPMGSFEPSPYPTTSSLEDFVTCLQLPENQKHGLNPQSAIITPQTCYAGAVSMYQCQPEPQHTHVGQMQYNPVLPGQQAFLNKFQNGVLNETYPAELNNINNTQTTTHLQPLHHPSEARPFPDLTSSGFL
GAA850 FXN act: FXN promoter activators, primary screen, cell-based, luciferase luminescence, HEK293 lucGAA850. HEK293 lucGAA850 FXN promoter luciferase reporter, 24 h; percent of 10 µM SAHA response. activation, % at 6 µM. 360,000 tested, 0.56% active;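 active = activation above the average of all compounds screened plus 3 SD, cutoff fixed separately per campaign, cut at about 7.5% in these data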;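 note: 0% = DMSO wells and 100% = 10 µM SAHA wells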
HSF1 inhib: HSF1 inhibitors in luciferase reporter cells, primary screen, cell-based, NIH3T3, luminescence; NIH3T3-HGL HSE-luciferase, MG132-induced, luminescence 8 h; hits give low values; activity change, negative = inhibition, % at 7.5 µM (by protocol); 300,000 tested, 0.77% active;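 active = more than half of replicate wells show activity change below -50%, luminescence cut by over half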;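 note: luciferase reports HSF-1 transcriptional activity via heat shock element; 0% = median of DMSO wells and -100% = zero luminescence signal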
HSP90 refold inh: HSP90 inhibitors, primary screen, cell lysate, luminescence. Rabbit reticulocyte lysate, luciferase refolding luminescence, 3 h. inhibition, % at 5.6 µM. 290,000 tested, 0.91% active. AID 1789, 2009;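 active = inhibition above the screen-wide mean plus 3 SD, computed separately per campaign, cut at about 16% in these data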;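 note: 0% = DMSO wells and 100% = 60 µM geldanamycin wells; inhibitors lower the luminescence because luciferase stays unfolded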
HSF-1 act: HSF-1 activators, primary screen, NIH3T3-HGL cells, MG132 stress, luminescence, single point; 300,000 tested, 1.7% active; activation, % at 9 µM; NIH3T3-HGL HSF-1 luciferase reporter, 8 h; 100% = twice DMSO control signal;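 active = mean replicate activation of at least 50% with a set share of replicates each reaching 50%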;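 note: 0% = median of the neutral control wells and 100% = twice that signal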
* marks the source's active call; other numbers are inactive results. Shown are actives, neighbours in structure and some others; about 5.9% of the full set was active somewhere.

Results for COc1ccc(N2C(=O)/C(=C/c3ccc([N+](=O)[O-])cc3)C=C2c2ccccc2)cc1 ?
DAX1 inh: 1; AHR activator: 1; GAA850 FXN act: 0; HSF1 inhib: 15; HSP90 refold inh: -1; HSF-1 act: 23

What do the screens show for `Cc1ccc(NC(=S)N2CCC(c3ccccc3)C2)c(Cl)c1` (stereo not given)?
DAX1 inh: 0; AHR activator: 1; GAA850 FXN act: 1; HSF1 inhib: -4; HSP90 refold inh: 12; HSF-1 act: 1

How did CCC(=O)Nc1ccc(C(=O)OCc2ccccc2Cl)cc1 do in these assays?
DAX1 inh: 3; AHR activator: 3; GAA850 FXN act: 5; HSF1 inhib: 61; HSP90 refold inh: -5; HSF-1 act: 116*

How did Cc1[nH]nc(Nc2ccc(Br)cc2)c1[N+](=O)[O-] do in these assays?
DAX1 inh: 5.6*; AHR activator: 125*; GAA850 FXN act: 6; HSF1 inhib: 21; HSP90 refold inh: 2; HSF-1 act: 39

Results for Cc1cc(N)n2ncc(-c3ccc(Cl)cc3)c2n1 ?
DAX1 inh: 1; AHR activator: 69*; GAA850 FXN act: 3; HSF1 inhib: 35; HSP90 refold inh: -4; HSF-1 act: 28

How did Cc1ccc(C(=O)/C=C/c2cn(CN3CCN(C)CC3)c3ccccc23)cc1 do in these assays?
DAX1 inh: 0; AHR activator: 31; GAA850 FXN act: 4; HSF1 inhib: 25; HSP90 refold inh: 5; HSF-1 act: 60*

How did COc1ccc(NC(=O)c2cc(-c3cc(C)cc(C)c3O)n[nH]2)cc1Cl do in these assays?
DAX1 inh: -1; AHR activator: 80*; GAA850 FXN act: -1; HSF1 inhib: 15; HSP90 refold inh: -2; HSF-1 act: 23

What do the screens show for `CCOc1ccc(N(CC(=O)NC2CCCC2)C(=O)CCC(=O)Nc2nc(C)cs2)cc1`?
DAX1 inh: 2; AHR activator: 3; GAA850 FXN act: -1; HSF1 inhib: -6; HSP90 refold inh: -2; HSF-1 act: 9

How did COc1ccc(/C=N\NC(=O)c2ccccc2F)cc1COc1ccc(F)cc1 do in these assays?
DAX1 inh: 1; AHR activator: 31; GAA850 FXN act: -1; HSF1 inhib: 0; HSP90 refold inh: 3; HSF-1 act: 11

How did O=C(COc1ccc(Br)cc1Br)NC(=O)NC1CCCC1 do in these assays?
DAX1 inh: 4; AHR activator: 0; GAA850 FXN act: 4; HSF1 inhib: -3; HSP90 refold inh: -1; HSF-1 act: 3

Results for COCCCNC(=O)CCn1c(=O)c2ccccc2n(CC(=O)Nc2cc(Cl)ccc2C)c1=O ?
DAX1 inh: 3; AHR activator: 10; GAA850 FXN act: 0; HSF1 inhib: 45; HSP90 refold inh: -1; HSF-1 act: 83*

Results for COC(=O)C1CC2(C(=O)OC)CC(C(=O)OC)(CC(C(=O)OC)C2=O)C1=O (stereo not given) ?
DAX1 inh: 0; GAA850 FXN act: 0

What do the screens show for `CC(=O)c1c(C)[nH]c(C(=O)Nc2ccc(Cl)cc2F)c1C`?
DAX1 inh: 2; AHR activator: 31; GAA850 FXN act: 3; HSF1 inhib: 28; HSP90 refold inh: -3; HSF-1 act: 42

What do the screens show for `CCOC(=O)N1CCC(N2C(=O)c3ccccc3C2Nc2ccc(Cl)cn2)CC1` (stereo not given)?
DAX1 inh: -1; AHR activator: 9; GAA850 FXN act: -3; HSF1 inhib: 19; HSP90 refold inh: -1; HSF-1 act: 29

How did O=C(Nc1nnc([C@H]2C[C@H](O)[C@@H](CO)O2)s1)NC(c1ccccc1)c1ccccc1 do in these assays?
GAA850 FXN act: -2

How did Cc1cc(N2CCOCC2)ccc1/C=C1\SC(=O)N(C(C)C)C1=O do in these assays?
DAX1 inh: 5.6*; AHR activator: -2; GAA850 FXN act: 1; HSF1 inhib: 45; HSP90 refold inh: 5; HSF-1 act: 78*

How did O=C(Nc1ccc(Cl)cc1)N1CCc2ccccc2C1 do in these assays?
DAX1 inh: 1; AHR activator: 63*; GAA850 FXN act: 8; HSF1 inhib: 42; HSP90 refold inh: 0; HSF-1 act: 80*

Results for C=CCNC(=O)C(C)N1c2cccc3cccc(c23)S1(=O)=O (stereo not given) ?
DAX1 inh: -1; AHR activator: 0; GAA850 FXN act: -1; HSF1 inhib: 8; HSP90 refold inh: 2; HSF-1 act: 5

What do the screens show for `COc1ccc2nc(NNC(=O)COc3ccccc3)sc2c1`?
DAX1 inh: 1; AHR activator: 72*; GAA850 FXN act: 1; HSF1 inhib: -5; HSP90 refold inh: 0; HSF-1 act: -1

What do the screens show for `CC(C)(C)C(=O)Nc1cc(S(=O)(=O)Nc2ccc(Cl)cc2)ccc1O`?
DAX1 inh: 4.3*; AHR activator: 0; GAA850 FXN act: 0; HSF1 inhib: 2; HSP90 refold inh: -1; HSF-1 act: -3

How did C/C(CC(=O)Nc1ccc(C)c(Cl)c1)=N\NC(=O)c1ccccn1 do in these assays?
DAX1 inh: -1; AHR activator: 7; GAA850 FXN act: 4; HSF1 inhib: 136; HSP90 refold inh: 9; HSF-1 act: 206*

How did O=C(COc1ccccc1)Nc1cccc(-c2nc3ccccc3[nH]2)c1 do in these assays?
DAX1 inh: 0; AHR activator: 79*; GAA850 FXN act: 3; HSF1 inhib: 9; HSP90 refold inh: -3; HSF-1 act: 38

Results for Cc1ccc(CONC(=O)c2ccc(Cl)cc2)cc1 ?
DAX1 inh: 1; AHR activator: 73*; GAA850 FXN act: 0

How did COc1cc(OC)c(OC)cc1/C=C1\Oc2cc(OCC(=O)N3Cc4ccccc4C[C@H]3C(=O)O)ccc2C1=O do in these assays?
DAX1 inh: 4.5*; AHR activator: 0; GAA850 FXN act: -1; HSF1 inhib: -1; HSP90 refold inh: -6; HSF-1 act: -18

What do the screens show for `Nc1c(C(=O)c2ccc(Cl)cc2)sc2nc3c(cc12)CCC3`?
DAX1 inh: 0; AHR activator: 53*; GAA850 FXN act: 7; HSF1 inhib: 27; HSP90 refold inh: 6; HSF-1 act: 51*

Results for Cc1nc(NC(=O)COC(=O)CNC(=O)c2ccco2)c(Cl)cc1Cl ?
DAX1 inh: 0; AHR activator: 2; GAA850 FXN act: 2

How did CCOC(=O)C(=Cc1c[nH]c2ccc(S(=O)(=O)N(C)C)cc12)C(=O)OCC do in these assays?
DAX1 inh: -4; AHR activator: 5; GAA850 FXN act: 1; HSF1 inhib: 103; HSP90 refold inh: 8; HSF-1 act: 146*

How did N#CCC(=O)Nc1nc(-c2ccc3c(c2)OCCO3)cs1 do in these assays?
DAX1 inh: 2; AHR activator: 14; GAA850 FXN act: 1; HSF1 inhib: 7; HSP90 refold inh: 4; HSF-1 act: 9
